Experimental data taken from publication PMC6753376.

target: CCT7 (UniProt Q99832); experiment: cross-linking mass spectrometry; details: lysate
Sequence (Q99832 whole entry): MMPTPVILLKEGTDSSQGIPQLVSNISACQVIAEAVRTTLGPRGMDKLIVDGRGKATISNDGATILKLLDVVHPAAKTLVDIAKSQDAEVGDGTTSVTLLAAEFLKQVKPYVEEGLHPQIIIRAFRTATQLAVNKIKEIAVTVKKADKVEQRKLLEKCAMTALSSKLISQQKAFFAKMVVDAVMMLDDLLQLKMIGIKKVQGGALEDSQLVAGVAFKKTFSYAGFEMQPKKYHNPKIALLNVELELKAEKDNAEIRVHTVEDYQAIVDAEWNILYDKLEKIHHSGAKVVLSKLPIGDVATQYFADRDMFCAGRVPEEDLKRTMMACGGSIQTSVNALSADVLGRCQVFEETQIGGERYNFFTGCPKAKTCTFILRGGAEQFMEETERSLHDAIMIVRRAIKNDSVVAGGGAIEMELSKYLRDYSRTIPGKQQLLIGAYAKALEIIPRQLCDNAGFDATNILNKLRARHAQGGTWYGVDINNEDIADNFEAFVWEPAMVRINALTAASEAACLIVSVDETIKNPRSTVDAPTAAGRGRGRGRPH

Chain of USO1, O60763 (O60763 whole entry): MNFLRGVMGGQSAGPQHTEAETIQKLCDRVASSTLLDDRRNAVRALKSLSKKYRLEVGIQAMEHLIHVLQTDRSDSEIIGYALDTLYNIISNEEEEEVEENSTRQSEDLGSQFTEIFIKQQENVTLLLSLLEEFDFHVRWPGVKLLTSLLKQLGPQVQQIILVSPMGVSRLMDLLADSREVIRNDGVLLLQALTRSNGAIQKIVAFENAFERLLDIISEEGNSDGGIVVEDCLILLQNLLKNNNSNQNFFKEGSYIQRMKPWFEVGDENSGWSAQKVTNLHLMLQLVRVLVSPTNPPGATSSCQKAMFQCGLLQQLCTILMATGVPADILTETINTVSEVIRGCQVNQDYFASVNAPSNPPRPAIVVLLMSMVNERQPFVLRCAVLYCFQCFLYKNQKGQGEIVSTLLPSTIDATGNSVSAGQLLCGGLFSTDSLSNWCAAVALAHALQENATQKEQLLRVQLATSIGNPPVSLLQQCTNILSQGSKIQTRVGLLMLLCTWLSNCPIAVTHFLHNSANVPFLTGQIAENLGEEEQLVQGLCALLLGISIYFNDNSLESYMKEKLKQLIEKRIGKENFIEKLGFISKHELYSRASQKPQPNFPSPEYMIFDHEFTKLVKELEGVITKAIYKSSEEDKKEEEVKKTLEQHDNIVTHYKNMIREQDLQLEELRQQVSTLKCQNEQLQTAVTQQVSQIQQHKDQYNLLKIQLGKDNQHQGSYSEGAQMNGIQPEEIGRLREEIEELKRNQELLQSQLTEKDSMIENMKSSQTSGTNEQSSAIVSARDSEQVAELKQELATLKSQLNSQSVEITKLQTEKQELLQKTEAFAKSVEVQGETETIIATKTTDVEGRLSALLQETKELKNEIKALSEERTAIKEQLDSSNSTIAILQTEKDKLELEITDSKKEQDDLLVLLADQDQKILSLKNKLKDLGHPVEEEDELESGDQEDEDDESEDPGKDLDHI
Chain of CCT5, P48643 (P48643 whole entry): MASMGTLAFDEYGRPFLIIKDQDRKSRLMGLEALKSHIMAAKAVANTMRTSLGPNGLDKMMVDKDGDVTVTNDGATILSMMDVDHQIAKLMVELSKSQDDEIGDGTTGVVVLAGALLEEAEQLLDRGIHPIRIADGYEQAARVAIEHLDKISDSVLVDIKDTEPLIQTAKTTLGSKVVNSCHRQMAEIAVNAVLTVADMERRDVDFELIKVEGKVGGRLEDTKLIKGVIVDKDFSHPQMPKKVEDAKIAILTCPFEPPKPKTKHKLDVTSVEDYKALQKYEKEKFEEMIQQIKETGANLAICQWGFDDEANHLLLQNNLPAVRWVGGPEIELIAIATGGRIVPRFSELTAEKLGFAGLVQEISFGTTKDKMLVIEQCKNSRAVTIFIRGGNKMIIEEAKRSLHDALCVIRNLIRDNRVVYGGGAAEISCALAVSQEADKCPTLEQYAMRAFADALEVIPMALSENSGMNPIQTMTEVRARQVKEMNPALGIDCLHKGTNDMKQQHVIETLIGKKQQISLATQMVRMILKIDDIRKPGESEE
Chain of CCT8, P50990 (P50990 whole entry): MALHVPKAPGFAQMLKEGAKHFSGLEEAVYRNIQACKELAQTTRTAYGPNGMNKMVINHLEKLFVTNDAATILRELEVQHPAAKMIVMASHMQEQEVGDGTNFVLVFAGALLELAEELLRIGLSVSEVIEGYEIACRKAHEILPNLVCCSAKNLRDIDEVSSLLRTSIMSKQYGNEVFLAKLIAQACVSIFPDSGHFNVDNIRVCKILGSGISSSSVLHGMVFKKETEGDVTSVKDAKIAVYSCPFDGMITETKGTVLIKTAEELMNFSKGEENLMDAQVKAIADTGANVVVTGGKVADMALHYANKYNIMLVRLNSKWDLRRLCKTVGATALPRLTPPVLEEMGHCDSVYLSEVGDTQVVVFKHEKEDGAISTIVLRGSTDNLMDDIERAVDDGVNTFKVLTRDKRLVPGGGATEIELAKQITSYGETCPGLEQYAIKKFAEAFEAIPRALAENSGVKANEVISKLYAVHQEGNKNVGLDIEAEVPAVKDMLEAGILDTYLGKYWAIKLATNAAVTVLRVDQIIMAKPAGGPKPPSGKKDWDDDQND

| Substance | cross-linked residues |
| --- | --- |
| USO1, O60763 | S164 - S329 |
| CCT5, P48643 | K89 - K55 |
| CCT8, P50990 | K270 - K236 |
